In assay [1] the target is Ribosomal protein S6 kinase alpha-6 (Homo sapiens) (UniProt Q9UK32). Particulars: at 1 µM.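 Note: each value is a mean inhibition of RSK4 from a GSK PKIS panel screen.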
Assay [2] addresses T1, Serine/threonine-protein kinase Sgk1 (Homo sapiens) (UniProt O00141).
T1 sequence (whole entry): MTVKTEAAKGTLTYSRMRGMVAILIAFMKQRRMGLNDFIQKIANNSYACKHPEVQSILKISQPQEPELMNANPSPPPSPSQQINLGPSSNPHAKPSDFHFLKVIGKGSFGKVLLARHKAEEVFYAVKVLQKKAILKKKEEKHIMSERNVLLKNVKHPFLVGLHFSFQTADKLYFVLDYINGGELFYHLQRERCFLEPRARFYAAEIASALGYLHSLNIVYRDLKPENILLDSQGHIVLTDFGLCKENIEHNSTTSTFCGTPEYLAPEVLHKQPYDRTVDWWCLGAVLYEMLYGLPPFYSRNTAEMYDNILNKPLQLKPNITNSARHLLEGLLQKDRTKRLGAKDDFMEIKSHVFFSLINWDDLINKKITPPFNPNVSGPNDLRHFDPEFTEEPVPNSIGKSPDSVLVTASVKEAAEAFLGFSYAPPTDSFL
As to conditions: at 0.1 µM.

Assay [3] concerns the target T1, Serine/threonine-protein kinase Sgk1 (Homo sapiens). Particulars: at 1 µM.
The target of assay [4] is T2, Serine/threonine-protein kinase Sgk2 (Homo sapiens) (UniProt Q9HBY8).
T2 sequence (whole entry): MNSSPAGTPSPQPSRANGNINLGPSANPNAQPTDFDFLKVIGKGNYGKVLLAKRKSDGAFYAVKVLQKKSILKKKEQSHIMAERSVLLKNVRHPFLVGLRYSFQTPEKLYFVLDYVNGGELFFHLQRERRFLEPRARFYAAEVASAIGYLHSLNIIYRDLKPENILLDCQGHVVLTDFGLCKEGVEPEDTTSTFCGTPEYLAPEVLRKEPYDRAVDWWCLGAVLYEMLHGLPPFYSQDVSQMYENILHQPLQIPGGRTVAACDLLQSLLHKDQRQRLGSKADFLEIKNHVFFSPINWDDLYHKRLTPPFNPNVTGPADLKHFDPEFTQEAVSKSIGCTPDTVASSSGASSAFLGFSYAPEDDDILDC
As to conditions: at 0.1 µM.

Assay [5] deals with T2, Serine/threonine-protein kinase Sgk2 (Homo sapiens). Particulars: at 1 µM.
The target in assay [6] is T3, Serine/threonine-protein kinase Sgk3 (Homo sapiens) (UniProt Q96BR1).
T3 sequence (whole entry): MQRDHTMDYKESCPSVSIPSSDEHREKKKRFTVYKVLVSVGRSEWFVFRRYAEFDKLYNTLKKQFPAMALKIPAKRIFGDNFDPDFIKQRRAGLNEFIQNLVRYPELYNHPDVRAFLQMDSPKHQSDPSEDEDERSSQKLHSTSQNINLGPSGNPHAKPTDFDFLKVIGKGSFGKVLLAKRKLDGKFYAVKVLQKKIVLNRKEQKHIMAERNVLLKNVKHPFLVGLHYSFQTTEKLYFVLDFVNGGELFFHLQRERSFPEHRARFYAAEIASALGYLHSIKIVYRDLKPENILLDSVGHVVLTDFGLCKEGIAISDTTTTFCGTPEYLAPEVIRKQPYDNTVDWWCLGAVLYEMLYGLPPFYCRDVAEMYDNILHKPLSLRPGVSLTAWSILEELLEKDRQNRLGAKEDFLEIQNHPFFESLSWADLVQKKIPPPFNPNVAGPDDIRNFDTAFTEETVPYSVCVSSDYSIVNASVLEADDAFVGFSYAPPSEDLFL
Particulars: at 0.1 µM.

The target of assay [7] is T3, Serine/threonine-protein kinase Sgk3 (Homo sapiens). Particulars: at 1 µM.
Assay [8] addresses 5'-AMP-activated protein kinase catalytic subunit alpha-1 (Homo sapiens) (UniProt Q13131). As to conditions: at 0.1 µM.
Assay [9] has the same target. Particulars: at 1 µM.
Assay [10] deals with 5'-AMP-activated protein kinase catalytic subunit alpha-2 (Homo sapiens) (UniProt P54646). As to conditions: at 0.1 µM.
Sequence of 5'-AMP-activated protein kinase catalytic subunit alpha-2 (Homo sapiens) (P54646 whole entry, looked up): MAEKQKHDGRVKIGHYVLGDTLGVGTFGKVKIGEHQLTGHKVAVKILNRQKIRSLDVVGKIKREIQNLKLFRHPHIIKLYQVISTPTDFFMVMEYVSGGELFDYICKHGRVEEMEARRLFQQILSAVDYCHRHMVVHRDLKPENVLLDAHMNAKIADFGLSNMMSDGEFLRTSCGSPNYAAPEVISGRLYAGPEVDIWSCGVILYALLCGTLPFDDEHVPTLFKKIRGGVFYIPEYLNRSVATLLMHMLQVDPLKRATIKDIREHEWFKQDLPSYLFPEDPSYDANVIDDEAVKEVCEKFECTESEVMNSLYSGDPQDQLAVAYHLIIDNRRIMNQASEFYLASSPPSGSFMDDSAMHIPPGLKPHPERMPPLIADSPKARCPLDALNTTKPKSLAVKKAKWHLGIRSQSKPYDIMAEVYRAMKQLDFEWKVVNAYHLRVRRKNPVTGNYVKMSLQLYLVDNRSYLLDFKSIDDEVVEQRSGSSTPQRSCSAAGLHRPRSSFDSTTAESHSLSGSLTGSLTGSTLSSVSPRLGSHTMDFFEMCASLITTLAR
For assay [11] the target is unchanged. Particulars: at 1 µM.
The target in assay [12] is T4, NUAK family SNF1-like kinase 1 (Homo sapiens) (UniProt O60285).
T4 sequence (whole entry): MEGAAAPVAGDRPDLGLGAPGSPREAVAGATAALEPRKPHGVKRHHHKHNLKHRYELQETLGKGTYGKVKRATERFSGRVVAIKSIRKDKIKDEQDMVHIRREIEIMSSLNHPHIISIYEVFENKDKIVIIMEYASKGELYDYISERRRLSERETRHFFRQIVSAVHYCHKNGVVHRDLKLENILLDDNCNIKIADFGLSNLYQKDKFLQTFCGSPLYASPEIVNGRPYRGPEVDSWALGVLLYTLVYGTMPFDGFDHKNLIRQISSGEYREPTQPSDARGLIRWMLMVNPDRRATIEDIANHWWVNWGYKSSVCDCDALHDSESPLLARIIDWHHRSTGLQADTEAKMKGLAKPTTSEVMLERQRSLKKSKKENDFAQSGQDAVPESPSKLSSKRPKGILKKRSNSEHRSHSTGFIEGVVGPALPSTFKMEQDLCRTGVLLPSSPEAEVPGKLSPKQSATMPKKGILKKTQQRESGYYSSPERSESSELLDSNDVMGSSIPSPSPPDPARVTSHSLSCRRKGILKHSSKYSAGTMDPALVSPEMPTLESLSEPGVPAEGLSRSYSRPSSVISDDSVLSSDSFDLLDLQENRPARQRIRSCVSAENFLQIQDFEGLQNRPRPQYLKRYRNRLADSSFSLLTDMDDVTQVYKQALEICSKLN
Particulars: at 0.1 µM.

For assay [13], the target named is T4, NUAK family SNF1-like kinase 1 (Homo sapiens). As to conditions: at 1 µM.
Assay [14] has as its target T5, Serine/threonine-protein kinase BRSK1 (Homo sapiens) (UniProt Q8TDC3).
T5 sequence (whole entry): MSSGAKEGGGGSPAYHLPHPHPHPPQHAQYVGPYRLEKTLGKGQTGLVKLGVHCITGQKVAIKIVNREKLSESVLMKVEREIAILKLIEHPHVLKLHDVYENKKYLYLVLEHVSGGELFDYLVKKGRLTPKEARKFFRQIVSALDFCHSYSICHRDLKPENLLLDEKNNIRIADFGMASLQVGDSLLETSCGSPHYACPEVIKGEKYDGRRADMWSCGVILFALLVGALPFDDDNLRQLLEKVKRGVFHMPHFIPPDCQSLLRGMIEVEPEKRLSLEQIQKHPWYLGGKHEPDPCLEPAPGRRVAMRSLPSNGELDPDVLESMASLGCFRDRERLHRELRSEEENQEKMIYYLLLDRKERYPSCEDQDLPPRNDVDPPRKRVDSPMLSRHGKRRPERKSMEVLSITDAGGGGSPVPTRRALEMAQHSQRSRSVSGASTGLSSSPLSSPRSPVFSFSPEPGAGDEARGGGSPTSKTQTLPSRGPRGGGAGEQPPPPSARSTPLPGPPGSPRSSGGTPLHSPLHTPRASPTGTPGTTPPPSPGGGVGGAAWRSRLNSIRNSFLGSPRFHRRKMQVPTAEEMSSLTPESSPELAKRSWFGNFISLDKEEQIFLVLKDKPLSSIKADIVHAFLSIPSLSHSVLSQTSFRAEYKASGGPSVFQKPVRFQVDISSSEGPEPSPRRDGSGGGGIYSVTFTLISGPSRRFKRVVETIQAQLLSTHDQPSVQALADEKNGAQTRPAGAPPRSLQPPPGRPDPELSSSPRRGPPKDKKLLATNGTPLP
Particulars: at 0.1 µM.

The target in assay [15] is T5, Serine/threonine-protein kinase BRSK1 (Homo sapiens). Particulars: at 1 µM.
Assay [16] concerns the target T6, Serine/threonine-protein kinase BRSK2 (Homo sapiens) (UniProt Q8IWQ3).
T6 sequence (whole entry): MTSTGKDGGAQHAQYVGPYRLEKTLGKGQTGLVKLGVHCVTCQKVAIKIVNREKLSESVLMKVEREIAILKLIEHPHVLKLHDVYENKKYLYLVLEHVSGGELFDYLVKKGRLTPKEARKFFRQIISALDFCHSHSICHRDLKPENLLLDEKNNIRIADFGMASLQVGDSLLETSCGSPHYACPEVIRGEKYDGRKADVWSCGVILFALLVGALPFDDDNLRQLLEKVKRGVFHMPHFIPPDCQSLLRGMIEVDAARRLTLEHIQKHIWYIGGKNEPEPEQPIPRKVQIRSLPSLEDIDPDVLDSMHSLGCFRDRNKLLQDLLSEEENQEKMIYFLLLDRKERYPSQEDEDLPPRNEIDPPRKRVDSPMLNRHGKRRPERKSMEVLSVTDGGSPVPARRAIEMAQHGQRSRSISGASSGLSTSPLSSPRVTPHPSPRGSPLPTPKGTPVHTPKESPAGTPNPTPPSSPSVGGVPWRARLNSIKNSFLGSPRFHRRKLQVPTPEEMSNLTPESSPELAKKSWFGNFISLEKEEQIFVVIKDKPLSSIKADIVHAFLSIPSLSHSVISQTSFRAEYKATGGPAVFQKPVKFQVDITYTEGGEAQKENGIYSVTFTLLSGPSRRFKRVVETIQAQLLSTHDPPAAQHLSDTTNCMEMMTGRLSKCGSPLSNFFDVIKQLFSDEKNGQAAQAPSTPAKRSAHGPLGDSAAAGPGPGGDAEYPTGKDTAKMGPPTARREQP
As to conditions: at 0.1 µM.

Assay [17] concerns the target T6, Serine/threonine-protein kinase BRSK2 (Homo sapiens). As to conditions: at 1 µM.
Assay [18] has as its target Calcium/calmodulin-dependent protein kinase type 1D (Homo sapiens) (UniProt Q8IU85). As to conditions: at 0.1 µM.
Assay [19] has the same target. As to conditions: at 1 µM.
Assay [20] addresses Calcium/calmodulin-dependent protein kinase type II subunit alpha (Homo sapiens) (UniProt Q9UQM7). As to conditions: at 0.1 µM.

Sequence of 5'-AMP-activated protein kinase catalytic subunit alpha-1 (Homo sapiens) (Q13131 whole entry, looked up): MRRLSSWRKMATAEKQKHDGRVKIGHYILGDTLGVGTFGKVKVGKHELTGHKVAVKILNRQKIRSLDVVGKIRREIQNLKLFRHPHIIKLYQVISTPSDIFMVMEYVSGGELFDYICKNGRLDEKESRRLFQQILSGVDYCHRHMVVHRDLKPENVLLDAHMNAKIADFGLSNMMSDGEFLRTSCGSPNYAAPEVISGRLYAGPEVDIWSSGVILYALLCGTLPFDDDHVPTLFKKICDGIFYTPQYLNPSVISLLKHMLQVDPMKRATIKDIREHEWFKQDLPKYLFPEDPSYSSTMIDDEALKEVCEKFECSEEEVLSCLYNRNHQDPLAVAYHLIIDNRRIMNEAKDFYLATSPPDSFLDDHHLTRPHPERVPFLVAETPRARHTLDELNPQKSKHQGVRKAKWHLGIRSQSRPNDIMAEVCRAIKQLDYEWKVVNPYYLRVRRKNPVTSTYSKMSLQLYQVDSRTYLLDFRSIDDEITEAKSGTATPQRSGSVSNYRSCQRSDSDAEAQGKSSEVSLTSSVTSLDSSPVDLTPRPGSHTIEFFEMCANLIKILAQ
Sequence of Ribosomal protein S6 kinase alpha-6 (Homo sapiens) (Q9UK32 whole entry): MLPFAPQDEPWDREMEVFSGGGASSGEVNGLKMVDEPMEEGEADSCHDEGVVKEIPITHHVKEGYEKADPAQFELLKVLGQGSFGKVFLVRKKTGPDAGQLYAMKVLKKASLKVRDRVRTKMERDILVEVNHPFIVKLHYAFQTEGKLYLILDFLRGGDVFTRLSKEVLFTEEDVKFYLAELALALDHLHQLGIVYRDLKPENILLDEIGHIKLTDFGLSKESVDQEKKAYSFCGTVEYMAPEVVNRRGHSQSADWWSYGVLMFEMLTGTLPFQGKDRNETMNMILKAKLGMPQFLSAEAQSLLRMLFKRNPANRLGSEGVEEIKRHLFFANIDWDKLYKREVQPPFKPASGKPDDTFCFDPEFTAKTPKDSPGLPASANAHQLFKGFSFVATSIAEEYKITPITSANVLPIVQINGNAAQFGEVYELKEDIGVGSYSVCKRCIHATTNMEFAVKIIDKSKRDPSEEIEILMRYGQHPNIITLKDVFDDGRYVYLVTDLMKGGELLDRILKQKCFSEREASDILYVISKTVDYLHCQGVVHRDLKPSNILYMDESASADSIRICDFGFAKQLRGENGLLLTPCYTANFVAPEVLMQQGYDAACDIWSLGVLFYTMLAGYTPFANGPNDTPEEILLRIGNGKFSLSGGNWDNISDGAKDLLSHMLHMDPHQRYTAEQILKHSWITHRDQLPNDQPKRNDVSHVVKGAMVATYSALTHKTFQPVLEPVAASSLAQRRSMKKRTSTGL
Sequence of Calcium/calmodulin-dependent protein kinase type II subunit alpha (Homo sapiens) (Q9UQM7 whole entry): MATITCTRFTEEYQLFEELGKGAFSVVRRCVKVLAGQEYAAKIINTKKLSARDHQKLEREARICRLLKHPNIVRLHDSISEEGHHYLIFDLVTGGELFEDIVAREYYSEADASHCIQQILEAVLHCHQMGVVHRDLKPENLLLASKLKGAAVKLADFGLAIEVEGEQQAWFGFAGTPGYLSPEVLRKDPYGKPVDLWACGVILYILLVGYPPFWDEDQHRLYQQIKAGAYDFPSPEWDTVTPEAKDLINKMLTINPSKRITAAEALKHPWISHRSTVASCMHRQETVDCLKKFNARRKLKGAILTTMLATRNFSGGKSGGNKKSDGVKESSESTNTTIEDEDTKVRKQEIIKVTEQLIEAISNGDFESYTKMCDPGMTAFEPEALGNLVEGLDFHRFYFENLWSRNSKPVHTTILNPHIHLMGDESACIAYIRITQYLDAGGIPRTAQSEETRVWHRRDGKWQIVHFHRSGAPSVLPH
Sequence of Calcium/calmodulin-dependent protein kinase type 1D (Homo sapiens) (Q8IU85 whole entry, looked up): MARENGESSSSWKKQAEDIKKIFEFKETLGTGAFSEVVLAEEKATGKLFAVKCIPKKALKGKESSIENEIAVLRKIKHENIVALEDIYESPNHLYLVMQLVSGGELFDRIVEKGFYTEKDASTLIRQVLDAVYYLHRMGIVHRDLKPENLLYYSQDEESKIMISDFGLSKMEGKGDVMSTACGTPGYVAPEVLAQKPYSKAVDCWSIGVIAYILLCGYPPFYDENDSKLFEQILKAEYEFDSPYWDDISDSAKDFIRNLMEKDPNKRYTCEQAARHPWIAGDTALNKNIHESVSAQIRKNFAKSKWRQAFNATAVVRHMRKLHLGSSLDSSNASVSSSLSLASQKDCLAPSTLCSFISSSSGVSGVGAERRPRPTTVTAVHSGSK

`Fc1ccc(-c2nn3ncccc3c2-c2ccnc(Nc3ccc4c(c3)OCCO4)n2)cc1`: the inhibition is 5.49% in assay [1]; 3.85% in assay [2]; 3.42% in [3]; 0.17% in assay [4]; 0.65% in assay [5]; 4.45% in assay [6]. For the same molecule, the inhibition is 0.8% in assay [7]; 3% in assay [8]; 1.48% in assay [9]; 3.53% in [10]; 4.39% in [11]; -3.69% in assay [12]. The inhibition in [13] is -0.79%; in assay [14], 0.48%; in [15] it was -0.53%; in [16], 0.21%; in [17], -0.44%; in assay [18], -0.07%. Also, the values for the inhibition in [19] and in assay [20] were 8.91% and 3.81%, respectively.
In the case of `COC(=O)Nc1nc2ccc(Oc3ccc(NC(=O)Nc4cccc(Cl)c4)cc3)cc2[nH]1`, the inhibition in assay [1] is -1.02%; in [2], 0.53%; in assay [3], 0.15%; in [4] it was 1.28%; in assay [5], -2.41%; in assay [6] it was 0.38%. In addition, the inhibition was 0.61% in assay [7]; 0.94% in assay [8]; 0.58% in assay [9]; 1.29% in [10]; 2.32% in assay [11]; 1.13% in assay [12]. Further, the inhibition in [13] was -0.04%; in assay [14], -0.24%; in [15], -0.19%; in assay [16], 1.18%; in assay [17], 0.86%; in [18], 0.74%. Besides, the inhibition in assay [19] is 0.72%; in [20], -1.44%.
With `COc1cc(/C=N/Nc2ncnc3[nH]ncc23)ccc1O`, the inhibition worked out at 13.3% in [1]; 13% in [2]; 54.4% in assay [3]; 6.14% in assay [4]; 19.9% in assay [5]; 3.82% in assay [6]. Besides, the inhibition in [7] was 5.26%; in [8], 5.24%; in assay [9] it was 20.5%; in assay [10] it was 2.66%; in assay [11], 20.2%; in assay [12], 6.98%. The inhibition in assay [13] worked out at 27.6%; in [14] it was 1.12%; in [15] it was 18%; in assay [16] it was 4.62%; in assay [17], 22.9%; in assay [18], 1.07%. The results for the inhibition in assay [19] and in assay [20] were 5.49% and 2.62%, respectively.

For the origin of these results see ChEMBL document CHEMBL1961873, “Compounds: GSK PKIS; Assays: Nanosyn kinase panel” (2012).
